Our source for the growth inhibition values is PubChem BioAssay (NCI).

Assay [1] is described as follows: NCI Yeast Anticancer Drug Screen. Data for the rad50 strain (AID 155).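 Note: 0% = growth of vehicle-only cultures of the same strain.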 The note with it: S. cerevisiae rad50 strain growth inhibition; at 50.0 µM; stronger effect = higher value. In short, it runs like this:
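Relative growth inhibition (compound vs vehicle) was measured in yeast with a defined repair-gene alteration.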

Assay [2] can be described thus: NCI Yeast Anticancer Drug Screen. Data for the mec2-1 strain (AID 157). The note with it: S. cerevisiae mec2-1 strain, at 50.0 µM, stronger effect = higher value. In short, it runs like this: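 Growth inhibition is read against vehicle-treated controls after compound exposure of the mec2-1 yeast strain, which is defective in DNA damage repair or cell cycle control.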
Assay [3] is described as follows: NCI Yeast Anticancer Drug Screen. Data for the sgs1 mgt1 strain (AID 161).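 Note: 0% = growth of cultures given vehicle only.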 To be noted: S. cerevisiae sgs1 mgt1 strain, at 50.0 µM, stronger effect = higher value. In short, it runs like this: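 This yeast growth screen uses a strain with defined DNA-repair lesions; compound-treated growth is compared with vehicle-treated growth.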
Assay [4] can be described thus: NCI Yeast Anticancer Drug Screen. Data for the cln2 rad14 strain (AID 165).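 Note: 0% = growth equal to vehicle treated cultures.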 The note with it: S. cerevisiae cln2 rad14 strain, at 50.0 µM, stronger effect = higher value. In short, it runs like this: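 Growth inhibition, relative to vehicle-treated controls, is the read-out. The test organism is a yeast strain with defined genetic alterations, cln2 rad14.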
Assay [5] is described as follows: NCI Yeast Anticancer Drug Screen. Data for the bub3 strain (AID 167). To be noted: S. cerevisiae bub3 mutant strain, at 50.0 µM, stronger effect = higher value. In short, it runs like this: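 Screening used yeast with an engineered genetic alteration affecting cell cycle control. Compound-exposed cultures were compared with vehicle cultures, and reduced growth was taken as inhibition.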

The nature of assay [6]: NCI Yeast Anticancer Drug Screen. Data for the mlh1 rad18 strain (AID 175). The note with it: S. cerevisiae mlh1 rad18 strain growth inhibition; at 50.0 µM; stronger effect = higher value. In short, it runs like this: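 Cells of a genetically altered yeast strain, deficient in DNA damage repair, were treated with compound. Their growth was then compared with that of vehicle-treated cultures to give inhibition.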

This is part of a sample that, as a whole, favours compounds with a hit. Of some 79,000 tested, about 15% had one in any assay. A number with no mark means an inactive call. Calls of active or inactive are those of the source. Cut-off read from the data, not from the text of the source: active = growth inhibition above about 70%; inactive = the rest.

Take `CC(C)c1ccc(/C=C2\C=Nc3ccccc32)cc1`: the growth inhibition in assay [1] was 15.8%; in assay [2] it was 11.7%; in assay [3], 28.9%; in assay [4], 5.2%; in assay [5] it was 50.7%; in assay [6], 20.6%.

In the case of `CCOC(=O)CCCC(NC(=O)c1ccc(N2CCN(c3c(N)nc(N)nc3NC)CC2)cc1)C(=O)OCC` (stereo not given), the growth inhibition in assay [1] is 9.95%; in assay [2], 5.75%; in assay [3], -0.4%; in assay [4], 6.55%; in assay [5], -3.95%; in assay [6] it was -2.3%.

`C/C=C(/C)C(=O)O[C@H]1C(C)=C[C@]23C(=O)[C@@H](C=C(COC(C)=O)[C@@H](O)[C@]12O)[C@H]1[C@@H](C[C@H]3C)[C@@]1(C)OC(=O)/C(C)=C\C`: the growth inhibition in assay [1] was 58.7%; in assay [2], 60.4%; in assay [3] it was 60.6%; in assay [4], 76.3% (active); in assay [5], 56.8%; in assay [6], 59.2%.

For the compound `c1ccc2cc(N=NNc3ccc4ccccc4c3)ccc2c1`, the growth inhibition in assay [1] was 63.6%; in assay [2], -4.1%; in assay [3] it was 27.9%; in assay [4] it was -30.6%; in assay [5], 47.5%; in assay [6] it was 74% (active).

Turning to `O=NN(CCCl)C(=O)NC1CCC(CC2CCC(NC(=O)N(CCCl)N=O)CC2)CC1` (stereo not given), the growth inhibition in assay [1] is 24.9%; in assay [2] it was 5.6%; in assay [3], 8.05%; in assay [4] it was 29.5%; in assay [5] it was -6.45%; in assay [6] it was 10.6%.

Consider `COc1cccc(-c2cc(=O)c3cccnc3[nH]2)c1`, for which the growth inhibition in assay [1] was -49.4%; in assay [2], 3.25%; in assay [3], 28.8%; in assay [4], 7.45%; in assay [5], 26.6%; in assay [6], 13.9%.

Turning to `CN(C)c1ccc(/C=c2\sc3nnc(Cc4ccccc4)n3c2=O)cc1`, the growth inhibition in assay [1] was -7.8%; in assay [2] it was -13.6%; in assay [3], -0.25%; in assay [4] it was 11.1%; in assay [5] it was 11.1%; in assay [6], 1.35%.

As for `C#C/C=C/CC(OC(C)=O)C1C/C=C\CC(Br)C(CC)O1` (stereo not given), the growth inhibition in assay [1] is 31.1%; in assay [2], 16.5%; in assay [3] it was 46%; in assay [4], 36.1%; in assay [5], 49%; in assay [6], 45.3%.

As for `O=C(Cn1ccnc1[N+](=O)[O-])c1ccc(F)cc1`, the growth inhibition in assay [1] is 62.8%; in assay [2], -13.9%; in assay [3], 33.9%; in assay [4], 4.6%; in assay [5], -9.9%; in assay [6] it was 13.3%.

Regarding `Cc1ccc(S(=O)(=O)N/N=C2\CCC3(C)C(=CCC4C3CCC3(C)C(C(C)CCCC(C)C)CCC43)C2(C)C)cc1` (stereo not given), the growth inhibition in assay [1] was 0.45%; in assay [2] it was -1.2%; in assay [3] it was -11.2%; in assay [4], 2.75%; in assay [5], -7.95%; in assay [6], -0.1%.

Turning to `COc1cc(C(=O)O)c(Br)c(OC)c1OC`, the growth inhibition in assay [1] is -1.55%; in assay [2], 20.1%; in assay [3], 2.55%; in assay [4], -12.7%; in assay [5], 42.9%; in assay [6] it was 1%.

For `Cn1c(CC(O)c2nc3ccccc3n2C)nc2ccccc21` (stereo not given), the growth inhibition in assay [1] was -18.7%; in assay [2] it was -18.6%; in assay [3], -10.2%; in assay [4] it was -8.75%; in assay [5] it was -23.8%; in assay [6], -33.5%.

For the compound `COCCNc1ccc([N+](=O)[O-])cc1[N+](=O)[O-]`, the growth inhibition was 1.85% in assay [1]; -1.85% in assay [2]; -3.75% in assay [3]; -26.9% in assay [4]; -8.65% in assay [5]; 7.1% in assay [6].

For the compound `NC(=O)C1=C(O)C(=O)NC1=O`, the growth inhibition in assay [1] is 1.6%; in assay [2] it was 1.55%; in assay [3], 8.9%; in assay [4] it was -29.8%; in assay [5] it was 7.05%; in assay [6] it was -5.1%.

Regarding `CCN(CC)c1ccc(/C=C2\SC(=S)NC2=O)cc1`, the growth inhibition in assay [1] is 2.95%; in assay [2] it was 4.65%; in assay [3], 27.6%; in assay [4], 9.95%; in assay [5], 9.35%; in assay [6], 7.75%.

Turning to `Cc1ccc(N=C(Nc2ccc(C)cc2)C(c2ccccc2)c2ccccc2)cc1`, the growth inhibition was 12% in assay [1]; -1.85% in assay [2]; 5.9% in assay [3]; 7.65% in assay [4]; 6.5% in assay [5]; 30.6% in assay [6].

On to `Cc1noc(/N=C/c2ccccc2)c1C`, for which the growth inhibition in assay [1] is -6.8%; in assay [2], -5.45%; in assay [3], -5.3%; in assay [4] it was -28.1%; in assay [5], 4.4%; in assay [6], -2.5%.

On to `CCOC(=O)C1=[N+]([O-])OC2=C(O)CCCC21` (stereo not given), for which the growth inhibition in assay [1] is 5.7%; in assay [2], 2.25%; in assay [3] it was 9.05%; in assay [4] it was -8.85%; in assay [5], 2.4%; in assay [6], -19.3%.

For the compound `CCOC(C)=C(C#N)C#N`, the growth inhibition in assay [1] was 8.9%; in assay [2], -9.4%; in assay [3] it was 8.95%; in assay [4], -7.85%; in assay [5], -10.2%; in assay [6] it was 4.9%.

Turning to `CCCCCCNC(=O)C1=C(C)NC(C)=C(C(=O)NCCCCCC)C1`, the growth inhibition in assay [1] is 4.9%; in assay [2] it was 1.35%; in assay [3], -6.4%; in assay [4], -24.9%; in assay [5], 6.8%; in assay [6], -42.2%.
